Inconclusive results are not listed. The source made the active and inactive calls. Unless noted, the call rests on the fitted dose curve; in most records, active means well fitted curve in the direction sought with a large enough effect in the repeat runs; inconclusive means weak or mixed curves; inactive means no such curve, though single readings can be large; an effect the other way counts as inactive or inconclusive.
How the values were obtained:
[1] = qHTS assay to identify small molecule antagonists of the thyroid receptor (TR) signaling pathway (AID 743065); further: nearly all actives have a fitted effect of over 55% in size
Procedure, shortened: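 GH3.TRE-Luc rat pituitary cells carrying two TR response elements driving luciferase were plated for 4 h, given compound plus 1 nM T3 (final), and incubated 23.5 h at 37 C. ONE-Glo luminescence measured reporter inhibition; CellTiter-Fluor fluorescence tracked cytotoxicity.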

[2] = system: thyroid hormone receptor (rat, GH3 cells); experiment: qHTS assay to identify small molecule agonists of the thyroid receptor (TR) signaling pathway (AID 743066; calls by dose curve)
[3] = target: Estrogen receptor (Homo sapiens) (UniProt P03372); experiment: qHTS assay to identify small molecule antagonists of the estrogen receptor alpha (ER-alpha) signaling pathway (AID 743069; active means well fitted curve in the direction sought with a large enough effect in the signal ratio in the repeat runs, not every such curve was filed as active; the % refers to the signal ratio)
Procedure, shortened: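 Screening used a UAS-driven beta-lactamase reporter integrated into HEK293 cells expressing ER-alpha, stimulated with 17beta-estradiol alongside test compounds over 18 hr at 37C; signal came from LiveBLAzer B/G FRET fluorescence.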

[4] = qHTS assay to identify small molecule antagonists of the estrogen receptor alpha (ER-alpha) signaling pathway - cell viability counter screen (AID 743074; calls by dose curve; further: nearly all actives have a fitted effect of over 45% in size)
[5] = target: Estrogen receptor (Homo sapiens) (UniProt P03372); experiment: qHTS assay to identify small molecule agonists of the estrogen receptor alpha (ER-alpha) signaling pathway (AID 743075; calls by dose curve)
[6] = target: Estrogen receptor (Homo sapiens) (UniProt P03372); experiment: qHTS assay to identify small molecule agonists of the estrogen receptor alpha (ER-alpha) signaling pathway using the BG1 cell line (AID 743079); details: BG1Luc4E2 cells, ERE-luciferase agonist, 22 h; further: nearly all actives have a fitted effect of over 20% in size
[7] = qHTS assay to identify small molecule antagonists of the estrogen receptor alpha (ER-alpha) signaling pathway using the BG1 cell line (AID 743080; calls by dose curve;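 further: BG1 cells stimulated with 17beta-estradiol alongside compound; nearly all actives have a fitted effect of over 25% in size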)
Procedure, shortened: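 BG1-Luc-4E2 cells (endogenous full-length ER-alpha, 4xERE luciferase) hormone-starved 5 days in charcoal-stripped FBS, plated 4,000/well for 24 h, then compound plus 17beta-estradiol for 21.5 h at 37 C; ONE-Glo luminescence read.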

[8] = qHTS assay to identify small molecule antagonists of the estrogen receptor alpha (ER-alpha) signaling pathway using the BG1 cell line - cell viability counter screen (AID 743081);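 further: compound given together with 17beta-estradiol as the ER stimulus; nearly all actives have a fitted effect of over 45% in size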
[9] = target: Aromatase (Homo sapiens) (UniProt P11511); experiment: qHTS assay to identify aromatase inhibitors (AID 743083); further: nearly all actives have a fitted effect of over 55% in size
[10] = qHTS assay to identify aromatase inhibitors - cell viability counter screen (AID 743084);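 further: cells stimulated with testosterone during compound exposure; nearly all actives have a fitted effect of over 55% in size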
[11] = target: Aryl hydrocarbon receptor (Homo sapiens) (UniProt P35869); experiment: qHTS assay to identify small molecule that activate the aryl hydrocarbon receptor (AhR) signaling pathway (AID 743085);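 further: HG2L7.5c1 human HepG2 liver cells with stably integrated DRE-driven firefly reporter; nearly all actives have a fitted effect of over 15% in size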
Procedure, shortened: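 24 h compound exposure, 37C, HepG2-derived HG2L7.5c1 cells with DRE-responsive luciferase. Readouts: fluorescence viability, then luminescence at room temperature after 30 min.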

[12] = qHTS assay to identify small molecule that activate the aryl hydrocarbon receptor (AhR) signaling pathway - cell viability counter screen (AID 743086);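 further: HepG2 liver cells carrying the AhR DRE luciferase reporter; nearly all actives have a fitted effect of over 45% in size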
Procedure, shortened: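 HepG2-AhR-luc (HG2L7.5c1) cells, 4000/well, were preincubated 5 h at 37C, exposed to compound in qHTS format for 24 hr at 37C, then given CellTiter-Fluor for 30 min; viability was read as fluorescence in the reporter wells.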

[13] = target: Peroxisome proliferator-activated receptor gamma (Homo sapiens) (UniProt P37231); experiment: qHTS assay to identify small molecule agonists of the peroxisome proliferator-activated receptor gamma (PPARg) signaling pathway (AID 743094; active means well fitted activation curve with a large enough effect in the signal ratio in the repeat runs, not every such curve was filed as active; the % refers to the signal ratio)
Procedure, shortened: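 Reporter activation was scored by fluorescence of cleaved LiveBLAzer B/G substrate (1 h, room temperature) in PPARg-bla HEK293H cells previously treated 17 h at 37C with DMSO-dissolved compounds.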

[14] = qHTS assay for small molecule agonists of the antioxidant response element (ARE) signaling pathway (AID 743202; active means well fitted activation curve with a large enough effect in the signal ratio in the repeat runs, not every such curve was filed as active; the % refers to the signal ratio)
Procedure, shortened: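 Steps: seed ARE-bla HepG2 cells (2,000/well); incubate 5 h at 37 C; add compounds by pin tool; incubate 16 h at 37 C; add FRET substrate; read fluorescence after 2 h at RT.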

[15] = qHTS assay for small molecule activators of the heat shock response signaling pathway - cell viability counter screen (AID 743209); further: nearly all actives have a fitted effect of over 50% in size
Procedure, shortened: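 Viability of HSE-bla HeLa cells is measured with CellTiter-Glo in the wells already used for the reporter read. Compound exposure lasts 5 h at 37 C, and luminescence is read after 30 min at room temperature.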

[16] = qHTS assay for small molecule activators of the heat shock response signaling pathway (AID 743210; active means well fitted activation curve with a large enough effect in the signal ratio in the repeat runs, with a control signal flat, not every such curve was filed as active; the % refers to the signal ratio;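 further: HeLa cells with beta-lactamase reporter driven by heat shock elements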)
Procedure, shortened: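 Activation of heat shock element-controlled beta-lactamase expression is measured in HeLa cells by LiveBLAzer FRET fluorescence, with compound exposure lasting 5 h at 37 C and substrate loading 2.5 h at room temperature.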

[17] = qHTS assay to identify small molecule agonists of the peroxisome proliferator-activated receptor delta (PPARd) signaling pathway - cell viability counter screen (AID 743211); further: nearly all actives have a fitted effect of over 55% in size
Procedure, shortened: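 Luminescent ATP viability assay (CellTiter-Glo, 30 min RT) in UAS-bla HEK293H cells carrying the PPAR delta reporter construct, 3000 cells/well, after a 17 h compound treatment at 37 C.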

[18] = target: Peroxisome proliferator-activated receptor gamma (Homo sapiens) (UniProt P37231); experiment: qHTS assay to identify small molecule antagonists of the peroxisome proliferator-activated receptor gamma (PPARg) signaling pathway (AID 743191; calls by dose curve; further: nearly all actives have a fitted effect of over 30% in size)
Procedure, shortened: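 GeneBLAzer PPARg UAS-bla HEK293H cells carrying a UAS-driven beta-lactamase reporter were plated at 3000 cells/well, preincubated 5 h at 37C, then given compound for 17 h at 37C; LiveBLAzer B/G FRET substrate was read after 1 h at room temperature.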

[19] = qHTS assay to identify small molecule antagonists of the peroxisome proliferator-activated receptor gamma (PPARg) signaling pathway - cell viability counter screen (AID 743194); details: Potency: co-treated with 50 nM rosiglitazone; further: nearly all actives have a fitted effect of over 55% in size
Procedure, shortened: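 PPARg-UAS-bla HEK293H cells were plated, rested 5 h at 37 C, then treated with compounds plus rosiglitazone (50 nM final) for 17 h at 37 C; viability was then read by CellTiter-Glo luminescence after 30 min at room temperature.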

[20] = qHTS assay for small molecule agonists of the antioxidant response element (ARE) signaling pathway - cell viability counter screen (AID 743203; calls by dose curve; further: nearly all actives have a fitted effect of over 55% in size)
Procedure, shortened: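 Viability counter screen: stably transfected ARE-bla HepG2 line, 16 hrs compound exposure at 37C/5% CO2, ATP-based CellTiter-Glo luminescence measured in the reporter wells.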
On the % scale 0 is the no-effect control and ±100 the full control effect.

Sequence of Peroxisome proliferator-activated receptor gamma (Homo sapiens) (P37231 whole entry, looked up): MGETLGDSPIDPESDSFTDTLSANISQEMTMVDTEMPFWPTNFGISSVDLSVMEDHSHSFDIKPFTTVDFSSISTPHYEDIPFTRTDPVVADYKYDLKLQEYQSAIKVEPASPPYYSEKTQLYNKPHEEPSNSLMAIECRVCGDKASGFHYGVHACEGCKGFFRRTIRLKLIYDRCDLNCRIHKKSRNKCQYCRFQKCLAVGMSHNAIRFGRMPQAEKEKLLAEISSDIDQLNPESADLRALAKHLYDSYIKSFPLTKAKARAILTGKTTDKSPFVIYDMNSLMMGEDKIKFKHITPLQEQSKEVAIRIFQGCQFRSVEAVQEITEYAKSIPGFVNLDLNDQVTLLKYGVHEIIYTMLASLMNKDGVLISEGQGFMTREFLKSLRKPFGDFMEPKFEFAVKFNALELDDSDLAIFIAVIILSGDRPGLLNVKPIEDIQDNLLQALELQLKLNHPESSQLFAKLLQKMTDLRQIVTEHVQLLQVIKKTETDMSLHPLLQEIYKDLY
Sequence of Estrogen receptor (Homo sapiens) (P03372 whole entry, looked up): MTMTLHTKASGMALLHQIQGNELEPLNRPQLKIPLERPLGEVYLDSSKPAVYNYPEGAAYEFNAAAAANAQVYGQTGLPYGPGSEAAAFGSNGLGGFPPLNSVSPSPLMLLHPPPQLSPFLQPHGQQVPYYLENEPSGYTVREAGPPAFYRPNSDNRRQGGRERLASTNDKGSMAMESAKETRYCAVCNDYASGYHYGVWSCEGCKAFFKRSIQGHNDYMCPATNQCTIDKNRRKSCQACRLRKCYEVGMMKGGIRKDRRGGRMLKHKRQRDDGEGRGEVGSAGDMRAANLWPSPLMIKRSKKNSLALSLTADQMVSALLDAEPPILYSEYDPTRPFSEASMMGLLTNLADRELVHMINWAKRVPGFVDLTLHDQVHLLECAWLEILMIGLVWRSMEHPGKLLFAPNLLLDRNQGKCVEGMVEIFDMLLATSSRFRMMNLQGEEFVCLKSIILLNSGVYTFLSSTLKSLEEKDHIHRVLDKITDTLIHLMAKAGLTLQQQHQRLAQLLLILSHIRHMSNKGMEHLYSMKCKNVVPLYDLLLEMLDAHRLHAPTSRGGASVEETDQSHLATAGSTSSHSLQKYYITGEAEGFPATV
Sequence of Aryl hydrocarbon receptor (Homo sapiens) (P35869 whole entry, looked up): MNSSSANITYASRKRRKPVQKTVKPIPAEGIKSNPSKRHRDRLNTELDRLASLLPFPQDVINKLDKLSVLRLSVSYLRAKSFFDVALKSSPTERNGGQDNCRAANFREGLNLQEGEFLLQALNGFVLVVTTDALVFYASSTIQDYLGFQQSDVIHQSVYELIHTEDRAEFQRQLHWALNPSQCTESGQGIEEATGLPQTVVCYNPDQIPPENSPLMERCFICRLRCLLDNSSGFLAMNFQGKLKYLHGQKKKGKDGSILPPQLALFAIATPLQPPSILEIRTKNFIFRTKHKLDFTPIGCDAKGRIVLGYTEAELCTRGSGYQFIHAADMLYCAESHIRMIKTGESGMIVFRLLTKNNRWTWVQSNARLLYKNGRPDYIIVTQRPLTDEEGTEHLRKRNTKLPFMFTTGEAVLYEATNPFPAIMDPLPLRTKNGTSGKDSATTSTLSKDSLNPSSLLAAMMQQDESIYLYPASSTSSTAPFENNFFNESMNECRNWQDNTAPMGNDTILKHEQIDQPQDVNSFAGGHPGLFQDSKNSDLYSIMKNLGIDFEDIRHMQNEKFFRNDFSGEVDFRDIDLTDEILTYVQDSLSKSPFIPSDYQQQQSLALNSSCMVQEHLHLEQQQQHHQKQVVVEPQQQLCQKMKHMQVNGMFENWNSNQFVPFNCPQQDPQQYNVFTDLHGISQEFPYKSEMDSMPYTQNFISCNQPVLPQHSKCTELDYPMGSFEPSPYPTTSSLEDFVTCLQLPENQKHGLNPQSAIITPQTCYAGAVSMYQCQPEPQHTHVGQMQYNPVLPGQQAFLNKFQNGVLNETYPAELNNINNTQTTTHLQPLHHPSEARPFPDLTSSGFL
Sequence of Aromatase (Homo sapiens) (P11511 whole entry, looked up): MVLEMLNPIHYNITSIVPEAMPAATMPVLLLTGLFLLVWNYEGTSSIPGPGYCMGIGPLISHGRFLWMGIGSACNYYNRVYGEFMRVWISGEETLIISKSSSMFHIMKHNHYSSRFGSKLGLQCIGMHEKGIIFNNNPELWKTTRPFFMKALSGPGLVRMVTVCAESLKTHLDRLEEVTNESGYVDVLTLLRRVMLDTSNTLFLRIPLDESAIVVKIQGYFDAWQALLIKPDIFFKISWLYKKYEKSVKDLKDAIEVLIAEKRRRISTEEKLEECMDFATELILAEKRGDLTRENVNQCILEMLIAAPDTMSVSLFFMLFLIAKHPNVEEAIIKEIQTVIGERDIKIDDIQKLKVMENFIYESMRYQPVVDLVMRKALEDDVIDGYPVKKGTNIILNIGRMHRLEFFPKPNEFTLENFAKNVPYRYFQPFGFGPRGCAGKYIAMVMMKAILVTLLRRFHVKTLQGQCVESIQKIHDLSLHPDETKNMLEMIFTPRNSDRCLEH

CCCSC(=O)Cl
inactive: Potency [1] | Potency [2] | Potency [3] | outcome [4] | Potency [5] | activation ([6]; at 95 µM (top of the series)) 3.93% | Potency [7] | Potency [8] | Potency [9] | Potency [10] | Potency [11] | outcome [12] | outcome [13] | Potency [14] | Potency [15] | outcome [16] | Potency [17]

CCC(C)n1c(=O)[nH]c(C)c(Br)c1=O (stereo unspecified)
inactive: Potency [1] | Potency [2] | Potency [3] | outcome [4] | Potency [5] | activation ([6]; at 70.3 µM (top of the series)) 1.5% | Potency [7] | Potency [8] | Potency [9] | Potency [10] | outcome [12] | outcome [13] | Potency [18] | Potency [19] | Potency [14] | Potency [20] | Potency [15] | outcome [16] | Potency [17]

BrCCCCCCBr
inactive: Potency [1] | Potency [2] | Potency [3] | outcome [4] | Potency [5] | activation ([6]; at 70.3 µM (top of the series)) -3.68% | Potency [7] | Potency [8] | Potency [9] | Potency [10] | outcome [12] | outcome [13] | Potency [18] | Potency [19] | Potency [20] | Potency [15] | outcome [16] | Potency [17]

ClC(Cl)C(Cl)Cl
inactive: Potency [1] | Potency [2] | Potency [3] | outcome [4] | Potency [5] | activation ([6]; at 95 µM (top of the series)) -0.198% | Potency [7] | Potency [8] | Potency [9] | Potency [10] | Potency [11] | outcome [12] | outcome [13] | Potency [19] | Potency [14] | Potency [15] | outcome [16] | Potency [17]

Nc1cc2c3c(c1)C(c1ccccc1)=N[C@@H](NC(=O)c1cccnc1)C(=O)N3CC2
inactive: Potency [1] | Potency [2] | Potency [3] | outcome [4] | Potency [5] | activation ([6]; at 70.3 µM (top of the series)) -22.1% | Potency [8] | Potency [9] | Potency [10] | Potency [11] | outcome [12] | Potency [18] | Potency [19] | Potency [14] | Potency [20] | Potency [15] | outcome [16] | Potency [17]

NC(=O)O
inactive: Potency [1] | Potency [2] | Potency [3] | outcome [4] | Potency [5] | activation ([6]; at 70.3 µM (top of the series)) -5.63% | Potency [7] | Potency [8] | Potency [9] | Potency [10] | Potency [11] | outcome [12] | Potency [19] | Potency [14] | Potency [20] | outcome [16] | Potency [17]

C1CCC(C2CCCCC2)CC1
inactive: Potency [1] | Potency [2] | Potency [3] | outcome [4] | Potency [5] | activation ([6]; at 70.3 µM (top of the series)) -17.5% | Potency [7] | Potency [8] | Potency [9] | Potency [10] | Potency [11] | outcome [12] | outcome [13] | Potency [17]

CCN(Cc1ccc(Cl)nc1)/C(=C/[N+](=O)[O-])NC
inactive: Potency [1] | Potency [2] | Potency [3] | outcome [4] | Potency [5] | activation ([6]; at 70.3 µM (top of the series)) 1.15% | Potency [7] | Potency [8] | Potency [9] | Potency [10] | Potency [11] | outcome [12] | outcome [13] | Potency [19] | Potency [14] | Potency [15] | outcome [16] | Potency [17]

CCCCP(CCCC)CCCC
inactive: Potency [1] | Potency [2] | Potency [3] | outcome [4] | Potency [5] | activation ([6]; at 70.3 µM (top of the series)) 0.877% | Potency [7] | Potency [8] | Potency [9] | Potency [10] | Potency [11] | outcome [12] | Potency [19] | Potency [14] | Potency [20] | Potency [15] | outcome [16]

C[N+](C)=CCl
inactive: Potency [1] | Potency [2] | Potency [3] | outcome [4] | Potency [5] | activation ([6]; at 70.3 µM (top of the series)) 20.5% | Potency [7] | Potency [8] | Potency [9] | Potency [10] | outcome [12] | outcome [13] | Potency [18] | Potency [19] | Potency [14] | Potency [15] | outcome [16] | Potency [17]

CCS(=O)(=O)C(C)(C)S(=O)(=O)CC
inactive: Potency [1] | Potency [2] | Potency [3] | outcome [4] | Potency [5] | activation ([6]; at 70.3 µM (top of the series)) 0.0569% | Potency [7] | Potency [8] | Potency [9] | Potency [10] | Potency [11] | outcome [12] | outcome [13] | Potency [19] | Potency [14] | Potency [15] | outcome [16] | Potency [17]

CCCCc1ccc(O)cc1
inactive: Potency [1] | Potency [2] | Potency [3] | outcome [4] | Potency [5] | activation ([6]; at 70.3 µM (top of the series)) 12.6% | Potency [7] | Potency [8] | Potency [10] | Potency [11] | outcome [12] | outcome [13] | Potency [18] | Potency [20] | Potency [15] | outcome [16] | Potency [17]

O=[N+]([O-])c1cc(Cl)c(Cl)c(Cl)c1
inactive: Potency [1] | Potency [2] | Potency [3] | outcome [4] | Potency [5] | activation ([6]; at 70.3 µM (top of the series)) 9.06% | Potency [7] | Potency [8] | Potency [9] | Potency [11] | outcome [12] | outcome [13] | Potency [19] | Potency [20] | outcome [16] | Potency [17]

Cc1nc(N)nc(N)n1
inactive: Potency [1] | Potency [2] | Potency [3] | outcome [4] | Potency [5] | activation ([6]; at 95 µM (top of the series)) 2.81% | Potency [7] | Potency [8] | Potency [9] | Potency [10] | Potency [11] | outcome [12] | Potency [19] | Potency [15] | outcome [16] | Potency [17]
